IL1B secr inh – blocks inflammasome-driven IL-1 beta release. THP-1 LPS/ATP IL-1B secretion, AlphaLISA, 16 h; stronger effect = lower value. activity change, % at 57.5 µM. 360,000 tested, 4.7% active; in the data active means activity change below about -50%; inconclusive means mostly about -30% to -49%; further: on the % scale 0 is the no-effect control and ±100 the full control effect
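THP-1 cells pretreated 1 hr with compounds (up to 57.5 uM final), then stimulated with LPS (250 ng/mL final) plus ATP (1.25 mM final); secreted IL-1B measured by AlphaLISA after 16 hr, decreased signal indicating inhibition.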
DT40 TDP1 no CPT – qHTS for Inhibitors of human tyrosyl-DNA phosphodiesterase 1 (TDP1): qHTS in cells in absence of CPT; DT40 Tdp1-/- hTDP1 cells, no CPT, ATP luminescence, 48 h; Potency, µM (top dose mostly 46.2 µM), for the others: at the top dose activity change, negative = growth inhibition, most hits filed as inhibitors; 420,000 tested, 15% active; further: potency means the concentration at half of the fitted maximal effect; on the % scale 0 is the no-effect control and ±100 the full control effect; nearly all actives have a fitted effect of over 55% in size
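No-CPT arm: Tdp1-/-;hTDP1 DT40 cells (400/well) plus compounds, incubated ≥48 hr at 37 °C. Readout CellTiter-Glo luminescence.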
D3 ag – agonists of human D3 dopamine receptor. AID 652048. max activation, %. 410,000 tested, 0.58% active. P35462. D3R DiscoveRx beta-arrestin cells, luminescence, 90 min; in the data active means max activation above about 30%; further: 0% is about no effect
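Agonist mode: compounds and dopamine controls were applied to plated cells for 90 min at 37 degrees C after an overnight attachment at 1500 cells/well. Luminescent read-out followed 30 - 60 minutes at room temperature with DiscoveRx detection reagent.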
ClpP mod – qHTS Assay for Activators of ClpP; purified B. subtilis ClpP, FRET peptide cleavage, 20 min; Potency, µM (doses to about 57.5 µM), without a hit: at the top dose activity change, negative = active; 340,000 tested, 1.9% active; AID 651965, 2013; active means well fitted falling curve with a large enough effect; inconclusive means small, poorly fitted or top-dose-only effect; inactive means no such curve, though single readings can be large or run the other way; further: potency means the concentration at half of the fitted maximal effect; the source files actives as falling curves though it sought activators and does not explain the sign; nearly all actives have a fitted effect of over 65% in size
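Purified B. subtilis ClpP, 10 microg/mL final in Tris/HCl pH8 with KCl, BSA, glycerol and Tween-20, cleaved an Abz/nitrotyrosine-quenched decapeptide. Fluorescence (ex 320, em 430) was read at 0 and 20 min at room temperature. Delta was normalized to 5.8 microM ADEP and DMSO/no-enzyme controls.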
D3 antag – antagonists of human D3 dopamine receptor. AID 652054. P35462. D3R cells, DiscoveRx beta-arrestin luminescence, antagonist mode; stronger effect = lower value. max response, negative = inhibition, %. 360,000 tested, 2.5% active; in the data active means max response below about -50%; inconclusive means no clear call, values can overlap the other calls; further: on the % scale 0 is the no-effect control and ±100 the full control effect
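Cells expressing the human receptor were seeded at 1500 cells/well, incubated overnight at 37 degrees C in 5% CO2, then exposed to library compounds with dopamine controls for 90 minutes at 37 degrees C before luminescent detection.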
TDP1 cell CPT – DT40-hTDP1 cell growth loss with CPT; chicken DT40 Tdp1-/-;hTDP1 cells + 20 nM CPT, ATP luminescence, 48 h; Potency, µM (titrated, usually from 46.2 µM), for inactives: at the top dose activity change, negative = growth inhibition, hits mostly inhibitors; 420,000 tested, 12% active; AID 686979; further: potency means the concentration at half of the fitted maximal effect; on the % scale 0 is the no-effect control and ±100 the full control effect; nearly all actives have a fitted effect of over 55% in size
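Chicken DT40 Tdp1-/- cells complemented with human TDP1, 400 cells/well, exposed to compounds plus 20 nM camptothecin for at least 48 h at 37 C; viability read as ATP content by CellTiter-Glo luminescence.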
* hit, by the source's call; ? = inconclusive; / = not tested or not shown; ! = not active in a repeat. Hits are enriched below; roughly 21% of the tested compounds scored in any of these assays. Unless noted, the call rests on the fitted dose curve; in most records, active means well fitted inhibition curve with a large enough effect; inconclusive means small, poorly fitted or top-dose-only effect; inactive means flat fitted curve, though single readings scatter.

SMILES	IL1B secr inh	DT40 TDP1 no CPT	D3 ag	ClpP mod	D3 antag	TDP1 cell CPT
COc1ccc(NC(=O)Cn2c(=O)n(Cc3nc(C)no3)c(=O)c3cc4c(cc32)OCO4)cc1OC	/	-1.0%	2.3	-13.4%	/	-10.3%
Cc1cc(C)cc(NC(=O)Cn2c(=O)oc3cc(S(=O)(=O)N4CCC(C)CC4)ccc32)c1	1.3	14.6µM*	0.6	3.6%	-26.0	6.51µM*
N#Cc1cccc(-c2cncnc2NCc2ccccc2)c1	/	-17.1%	/	/	/	-8.0%
COc1ccc(-c2nnc(-c3cccnc3)o2)cc1	?	0.0%	3.8	?	27.3	-5.8%
Cc1nc2ccccc2nc1CN1CCOc2ccc(CN3CCc4sccc4C3)cc2C1	/	-9.0%	/	/	/	8.8%
Cc1ccc(NC(=O)CSc2nc(=O)n(Cc3ccccn3)c3c2CCC3)cc1F	/	16.4µM*	-3.1	-7.5%	/	?
COc1cc(C#N)ccc1OCC(=O)NCCC1=CCCCC1	10.1	-0.6%	-10.5	-0.8%	11.2	-14.5%
COc1cc(C(CC(=O)Nc2ccc(C)cn2)N2Cc3ccccc3C2=O)cc(OC)c1OC (configuration not stated)	23.9	-11.6%	-0.4	0.7%	-17.4	2.7%
Cc1ccc(N(C(C)C(=O)Nc2ccc3c(c2)OCO3)S(C)(=O)=O)cc1 (configuration not stated)	-4.4	20.6µM*	0.5	-11.9%	12.8	13µM*
CCc1cccc(NC(=O)C(NS(=O)(=O)c2ccc3nc(C)sc3c2)C(C)C)c1 (configuration not stated)	/	-18.6%	9.1	-0.6%	/	-7.5%
O=C(Nc1ccc(N2CCOCC2)cc1)c1nc2ccccc2s1	33.7	-8.2%	5.5	/	6.5	1.0%
Cc1cc(NC(=O)CSc2nncn2N)no1	0.0	-2.6%	-2.9	/	3.6	2.3%
CCOC(=O)c1[nH]c(C)c(C(=O)OCC(=O)NC(C)c2ccc(F)cc2)c1C (configuration not stated)	0.0	1.16µM*	-3.5	5.8%	4.7	1.64µM*
O=C(CCSc1nc(-c2ccco2)cc(C(F)(F)F)n1)N1CCN(c2ccccc2)CC1	-2.5	20.6µM*	11.3	-1.5%	41.1	?
O=c1c2c3nc4ccccc4nc3n(CCN3CCOCC3)c2ncn1CCN1CCOCC1	?	-27.4%	-3.7	-25.3%	6.7	-21.1%
CC(C)CCn1nc(C(=O)OCC(=O)NC(C)c2ccccc2)c2ccccc2c1=O (configuration not stated)	18.1	-19.2%	-3.7	-1.1%	6.6	-3.9%
COc1cc2c(Cc3c4c5c(cc(OC)c(OC)c5c5c(OC)c(OC)ccc35)CCN4C)c3c4c(cc(OC)c(OC)c4c2cc1OC)CCN3C	/	-20.8%	/	/	/	-11.6%
O=C(c1cccc(Br)c1)c1cn(-c2ccccc2)nc1C(=O)c1ccccc1	-26.1	16.4µM*	-9.4	-1.2%	-29.2	18.4µM*
COc1cccc(NC(=O)c2cc3c(-c4ccc(Cl)cc4)nn(C)c3s2)c1	/	14.6µM*	-25.3	4.4%	/	?
O=C(O)c1cccc(C(=O)O)c1Br	9.6	5.9%	8.4	1.7%	-7.9	3.6%
CCOc1ccc(CNC23CN4CN(CN(C4)C2)C3)cc1	6.1	?	1.8	0.7%	10.7	?
CCN(CC)S(=O)(=O)c1ccc2oc(C(=O)NCc3ccc(F)cc3)c(C)c2c1	?	13µM*	1.2	-0.5%	4.0	13µM*
Cc1noc(C)c1S(=O)(=O)N(C)C[C@H]1OCCCC[C@H](C)Oc2ccc(NC(=O)CCCN(C)C)cc2C(=O)N([C@H](C)CO)C[C@@H]1C	-10.5	-12.8%	-6.1	-2.9%	-16.8	-17.3%
COc1ccc(CCNC(=O)c2oc(=O)c3ccccc3c2-c2ccccc2)cc1OC	/	?	6.1	0.5%	/	?
CC1(C)CCC(=O)N2CC[C@H]3C[C@H](OC(=O)Nc4ccccc4)C[C@@H]1[C@H]32	-17.8	?	-5.8	-0.1%	-0.6	15.8µM*
SMILES	IL1B secr inh	DT40 TDP1 no CPT	D3 ag	ClpP mod	D3 antag	TDP1 cell CPT
Cc1cc(C)c2ccc(N)nc2c1O	96.2	18.4µM*	-3.5	13.9%	7.3	23.1µM*
Cc1c(CC(=O)O)c(=O)oc2c(C)c(OCc3ccc(F)cc3Cl)ccc12	27.6	27.0%	9.1	3.6%	25.1	-7.1%
CCOc1cc(-c2sc(Nc3ccccc3)n[n+]2-c2ccc(F)cc2)ccc1OC	-4.3	-17.5%	19.1	-2.6%	15.7	-14.7%
CN(C)Cc1ccccc1Sc1cccc2ccccc12	?	?	-9.4	-2.7%	-19.6	?
CC(C)=CCc1c(O)ccc2c1OC(c1ccc(O)c(O)c1)CC2=O (configuration not stated)	37.1	13µM*	3.9	-28.2%	21.0	10.3µM*
CCc1ccc([C@@H]2CC(=O)[C@@H]3CN(S(=O)(=O)c4ccc(Cl)cc4)[C@H](c4ccc(C)cc4)C[C@@H]3N2S(=O)(=O)c2ccc(C)cc2)cc1	34.2	-13.6%	9.3	-1.0%	7.1	-5.0%
COc1cc(NC(=O)c2ccccc2[N+](=O)[O-])ccc1NC(=O)c1cc2ccccc2o1	?	8.2µM*	1.4	-3.3%	34.2	16.4µM*
CC(=O)N1CCCc2ccc(NS(=O)(=O)c3ccc(C)c(C)c3)cc21	29.4	?	7.3	-3.0%	-3.0	11.6µM*!
CCc1nc2c(OCc3ccc4c(c3)OCO4)cccn2c1N(C=O)Cc1ccc(OC)cc1	-5.5	?	13.6	-1.4%	35.0	?
COc1cc(C(=O)Nc2ccc(NC(=O)c3ccc(Br)cc3)cc2)cc(OC)c1OC	/	-3.7%	-1.3	-8.9%	/	-1.8%
CCOc1cc(-c2ccc(OC(=O)c3ccccc3F)cc2)cc(=O)c2c(C)oc(C)c12	/	13µM*	-10.9	-2.8%	/	13µM*
COC(=O)N1C(=O)[C@@](c2ccccc2)(C(C)C)N1C(=O)OC	?	?	-0.7	-3.5%	-20.9	16.4µM*
CCOc1ccccc1CNCc1cccn1-c1nnc(N2CCN(c3ccccc3)CC2)s1	/	3.26µM*	-12.5	-3.5%	/	5.8µM*
Clc1cccc(-c2ccc(/C=N/n3cnnc3)o2)c1	-53.7*	-2.0%	-14.5	-17.3%	-13.3	2.8%
COc1ccc(NC(=O)c2oc3ccccc3c2NC(=O)c2cc3ccccc3o2)c(OC)c1	/	-18.5%	-2.5	?	/	16.7%

Screening data (PubChem)
